PubChem BioAssay AID588590 (National Center for Advancing Translational Sciences (NCATS), 2011)
The whole screen tested about 390,000 compounds, of which about 4,000 (1%) were called active. Inconclusive results (about 7%) are left out. Calls come from the whole dose curve; as a rule, active = well fitted inhibition curve with a large enough effect; inconclusive = small, poorly fitted or top-dose-only effect, or another doubt; inactive = no such curve, though single readings can be large or run the other way. Shown is part of a subset that was picked to be rich in actives. Where a call stands in place of a potency, no number is given.

Biological target: DNA polymerase iota (Homo sapiens) (UniProt Q9UNA4)
Sequence (Q9UNA4 whole entry, looked up): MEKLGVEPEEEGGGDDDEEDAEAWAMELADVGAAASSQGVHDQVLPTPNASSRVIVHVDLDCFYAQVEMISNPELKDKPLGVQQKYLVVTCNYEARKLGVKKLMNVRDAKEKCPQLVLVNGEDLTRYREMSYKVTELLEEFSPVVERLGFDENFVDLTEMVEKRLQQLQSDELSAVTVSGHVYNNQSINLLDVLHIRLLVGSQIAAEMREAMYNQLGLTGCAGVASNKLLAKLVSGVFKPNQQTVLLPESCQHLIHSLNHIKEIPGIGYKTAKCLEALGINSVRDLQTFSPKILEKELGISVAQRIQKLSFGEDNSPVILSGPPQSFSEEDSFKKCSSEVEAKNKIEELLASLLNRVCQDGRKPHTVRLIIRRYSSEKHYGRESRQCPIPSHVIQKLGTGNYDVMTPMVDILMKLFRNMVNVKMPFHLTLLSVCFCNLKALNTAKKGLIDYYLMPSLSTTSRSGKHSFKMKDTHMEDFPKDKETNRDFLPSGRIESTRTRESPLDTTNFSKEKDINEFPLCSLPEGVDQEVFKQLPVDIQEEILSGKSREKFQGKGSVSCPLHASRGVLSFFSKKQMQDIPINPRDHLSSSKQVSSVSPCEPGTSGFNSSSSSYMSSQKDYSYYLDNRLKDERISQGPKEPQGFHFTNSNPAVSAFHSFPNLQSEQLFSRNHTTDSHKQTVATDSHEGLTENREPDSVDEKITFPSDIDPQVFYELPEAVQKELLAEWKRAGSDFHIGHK
Assay: qHTS for Inhibitors of Polymerase Iota
Conditions: Pol iota fluorescent replication assay, 10 min; series mostly up to 115 µM
In short: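 Fluorescent replication assay read twice, at 0 min and 10 min after adding 50 nM (final) substrate. Enzyme (10 nM) and compounds were first incubated 15 min at room temperature; enzyme-free buffer wells were negative controls.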
Potency is the fitted concentration of half-maximal effect.

| SMILES | Potency |
| --- | --- |
| CC(C)C1N=C2c3ccccc3N=C(SCC(=O)c3ccc(O)c(O)c3)N2C1=O (centres undefined) | 1.41 µM (active) |
| COc1ccc(Cc2nnc(NC(=O)Cc3cccs3)s2)cc1 | 4.47 µM (active) |
| Cc1ccccc1NC(=O)Cn1c(=O)n(Cc2ccco2)c(=O)c2ccc(C(=O)NC3CCCC3)cc21 | inactive |
| Cn1c(SCC(=O)N2CCCc3ccccc32)ncc(C(=O)Nc2ccc(F)cc2)c1=O | inactive |
| CCc1ccc(N2CC(C(=O)Nc3ccc(S(=O)(=O)Nc4nccs4)cc3)CC2=O)cc1 (centres undefined) | inactive |
| Cc1ccccc1C(=O)NCc1nc(-c2ccc(Cl)cc2)no1 | inactive |
| Cc1ccc(C)c(S(=O)(=O)c2nnn3c2nc(N2CCOCC2)c2sccc23)c1 | inactive |
| O=C(NNc1c2ccccc2nc2ccccc12)c1cc2ccccc2cc1O | 39.8 µM (active) |
| COc1ccc(NC(=O)c2ccco2)cc1NC(=O)COc1ccc(C)c(C)c1 | 70.8 µM (active) |
| CC1(C)C=Cc2c(ccc(C(=O)/C=C/c3ccccc3)c2O)O1 | inactive |
| CN(CC(=O)Nc1ccccc1F)S(=O)(=O)c1ccc2c(c1)c(=O)n(C)c(=O)n2C | inactive |
| CS(=O)(=O)c1ccc(C(=O)OCC(=O)NNC(=O)COc2ccc(Cl)cc2)cc1 | 79.4 µM (active) |
| CCc1ccc(-c2cc(C(=O)NN3CCN(C)CC3)c3ccccc3n2)cc1 | inactive |
| CCOc1c(Br)cc(/C=C2\C(=O)N(CCC#N)N=C2C)cc1OC | 0.794 µM (active) |
| COc1ccc(CCNC(=O)c2ccc3c(c2)sc2nc(-c4ccc(C)cc4)cn23)cc1OC | inactive |
| Cc1cc(-c2n[nH]c(=S)n2/N=C/c2ccco2)n[nH]1 | 44.7 µM (active) |
| CC(C)Oc1ccc(CNC(=O)C2CCN(c3nc4ccccc4n(C)c3=O)CC2)cc1 | inactive |
| CC(CCCc1ccccc1)NC(=O)c1nn(-c2ccc(Cl)cc2)nc1CO (centres undefined) | inactive |
| COc1ccc(OC)c(CNC(=O)CN2C(=O)CCn3nc(-c4cn(C)c5ccccc45)cc32)c1 | inactive |
| O=C(Nc1ccccc1Cl)N1CCC(CN2CCCCC2)CC1 | inactive |
| Cc1ccc(OCC(=O)OCc2cc(=O)n3nc(C4CC4)sc3n2)cc1 | 89.1 µM (active) |
| Cc1ccc(S(=O)(=O)N2CCN(S(=O)(=O)N3CCOCC3)CC2)cc1 | inactive |
| Cc1ccc(-c2nnc(Nc3ccc(OCC(N)=O)cc3)c3ccccc23)cc1S(=O)(=O)NCC1CCCO1 (centres undefined) | inactive |
| CN(C)C1=C2C=CC=CC2/C(=C2/C=Cc3ccccc32)C=C1 (centres undefined) | inactive |
| CCc1nnc(SCc2nc(-c3cccc(C)c3)oc2C)c2cc3sc(C)cc3n12 | inactive |

| SMILES | Potency |
| --- | --- |
| Cc1ccc(-c2nnc(SCC(=O)NCc3ccccc3)nc2-c2ccc(C)cc2)cc1 | inactive |
| Cc1ccc(/C=N/NC(=O)c2cc3ccccc3cc2O)o1 | 50.1 µM (active) |
| O=[N+]([O-])c1ccc(/C=C/c2ccc3cccnc3c2)cc1 | inactive |
| COC(=O)c1ccccc1NC(=O)c1ccc2c(=O)n3c(nc2c1)CCCCC3 | inactive |
| O=C1COc2c1ccc(O)c2O | 17.8 µM (active) |
| COc1cc(OC)cc(-c2nc3nc(C)c(CCC(=O)Nc4ccc(C)cc4)c(C)n3n2)c1 | inactive |
| Cc1ccc(NC(=O)c2nc(S(=O)(=O)Cc3cccc(C)c3)ncc2Cl)cc1 | inactive |
| CCN(CC)c1nc(C#N)nc(OC)n1 | inactive |
| Cc1sc2nc(CSCC(=O)Nc3c(Cl)cccc3Cl)[nH]c(=O)c2c1C | inactive |
| CCc1ccc(N2CC(C(=O)NC3=NCCS3)CC2=O)cc1 (centres undefined) | 89.1 µM (active) |
| O=S(=O)(NCc1ccccc1)c1ccc(S(=O)(=O)N2CCCC2)cc1 | inactive |
| COc1ccccc1NC(=O)C1=C(C)Nc2ncnn2C1c1sccc1C (centres undefined) | inactive |
| COc1ccc(Cl)cc1NC(=O)CCS(=O)(=O)c1ccc(Br)cc1 | 56.2 µM (active) |
| CCn1c(C)c(C)c2cc(C(=O)NCCc3cc(OC)ccc3OC)ccc21 | inactive |
| CCCC(=O)N1c2ccc(-c3csc(N)n3)cc2CC1C (centres undefined) | inactive |
| O=C(Cc1cccs1)Nc1ccc([N+](=O)[O-])cc1 | inactive |
| CCCCN(C)c1nnc(NC(=O)Nc2ccc(Br)c(C)c2)s1 | inactive |
| Cc1ccc2[nH]c3c(=O)n(CC(=O)NC(C)C)ncc3c2c1 | inactive |
| Cc1ccc(NC(=O)CN2C(=O)C(c3ccc(F)cc3)=NC23CCCCCC3)c(C)c1 | 44.7 µM (active) |
| N#Cc1ccc[n+](CC(=O)c2ccc(F)cc2)c1 | inactive |
| CCN(CC(=O)Nc1ccc(C)c(S(=O)(=O)N(C)C)c1)Cc1ccccc1 | inactive |
| O=c1[nH]c(CN2CCN(S(=O)(=O)c3ccc4c(c3)OCCO4)CC2)nc2sc3c(c12)CCCC3 | inactive |
| CN(Cc1ccccc1)c1ncnc2onc(-c3ccc(F)cc3)c12 | inactive |
| Cc1cccc(Cc2c(C)nc3nc(SCc4ccccc4Cl)nn3c2C)c1 | inactive |
| O=C(COC(=O)c1cnc(Cl)c(Cl)c1)NCc1ccco1 | 17.8 µM (active) |

| SMILES | Potency |
| --- | --- |
| CSc1nnc(SCc2nc3sc(C(=O)O)c(C)c3c(=O)[nH]2)s1 | 3.98 µM (active) |
| Cc1cccc2cc(CN(Cc3cccs3)C(=S)NCc3ccco3)c(=O)[nH]c12 | inactive |
| CC(=O)N1CCCc2cc(S(=O)(=O)N3CCC(C(=O)NCc4ccc(F)cc4)CC3)ccc21 | inactive |
| CN(C)c1ccc(/C=C/c2sc3ccccc3[n+]2CCCCBr)cc1 | inactive |
| O=C(NC(=S)Nc1cc(C(F)(F)F)ccc1N1CCOCC1)c1ccc(-c2cccc(Cl)c2)o1 | inactive |
| COc1ccc(NC(=O)c2ccco2)cc1NC(=O)c1ccc(C#N)cc1F | inactive |
| C=CCc1cccc(/C=N/NC(=O)COc2ccc(-n3cnnn3)cc2)c1O | inactive |
| COc1cc(C(=O)NCCc2csc3nc(-c4ccccc4C)nn23)cc(OC)c1OC | inactive |
| COc1cccc2c1cc1c(=O)n(CC(=O)N3CCN(c4ccccc4)CC3)nc(C)n12 | inactive |
| O=C1CC(c2ccccc2)CC2=C1C(c1ccco1)n1nc(C(F)(F)F)nc1N2 (centres undefined) | inactive |
| Cc1cccc(NC(=O)c2nnn(CC(=O)Nc3ccc(C(C)C)cc3)c2N)c1C | inactive |
| Cc1ccn2c(=O)nc(SCC(=O)NCc3ccc4c(c3)OCO4)nc2c1 | 44.7 µM (active) |
| CCOc1ccc(NC(=O)c2ncoc2-c2ccco2)cc1 | inactive |
| NS(=O)(=O)c1ccc(NS(=O)(=O)/C=C/c2ccccc2)cc1 | inactive |
| COc1ccc(-c2nc(=N)sn2-c2ccccc2)cc1 | inactive |
| CC(=O)Oc1cccc(N2C(=O)CC(Nc3ccc(N4CCOCC4)cc3)C2=O)c1 (centres undefined) | 20 µM (active) |
| Cc1cc(C)cc(OCC(=O)Nc2c(C(=O)c3ccccc3)oc3ccccc23)c1 | inactive |
| O=C(Nc1cc(Cl)cc(Cl)c1)c1ccc2c(c1)N(Cc1cccc(Cl)c1)C(=O)c1ccccc1S2=O (centres undefined) | inactive |
| Cc1ccc(Cl)cc1N1CCN(C(=O)c2cccn3c(=O)c4cc(Cl)ccc4nc23)CC1 | inactive |
| CC(C)(C)c1ccc(C(=O)NCc2nnc(SCC(=O)N3CCCc4ccccc43)n2-c2ccccc2)cc1 | inactive |
| Cc1ccccc1NC(=O)CN1C(=O)N/C(=C\c2cccn2-c2cccc(C(=O)O)c2)C1=O | 5.62 µM (active) |
| Cc1cccc(C(C)C)c1NC(=O)C(NS(=O)(=O)c1cccc2nsnc12)c1ccccc1 (centres undefined) | inactive |
| COc1ccc(CCC(=O)OCC(=O)Nc2ccc(C)c(S(=O)(=O)N(C)C)c2)cc1 | 89.1 µM (active) |
| COc1ccc(NC(=O)Nc2cccc(-c3noc(C)n3)c2)cc1 | inactive |
| CCCCCn1c(CCNC(=O)c2ccc(F)cc2)nc2ccccc21 | inactive |

| SMILES | Potency |
| --- | --- |
| O=C(Cc1ccc([N+](=O)[O-])cc1)N/N=C/c1ccco1 | inactive |
| C(=Nc1ccc(/C=C/c2ccnc3ccccc23)cc1)Nc1ccc(/C=C/c2ccnc3ccccc23)cc1 | inactive |
| CCCN1CCC(=O)N(C(CSc2ccc(OC)cc2)Cc2ccccc2)CC1 (centres undefined) | inactive |
| CC(C)(C)c1ccc(C(=O)C[n+]2cccc3cc(Cl)ccc32)cc1 | inactive |
| Cc1cc(C)c2nc(N3CCC(C(=O)NCCN4CCOCC4)CC3)sc2c1 | inactive |
| COc1cccc(CNC(=O)c2n[nH]c3ccccc23)c1 | inactive |
| O=C(NCc1ccccc1)c1cc(-c2cccc(Cl)c2)on1 | inactive |
| COc1ccc(C)cc1NC(=O)COCc1cc(-c2cccs2)on1 | inactive |
| CCOC(=O)N1CCc2c(sc3c2c(=O)n(-c2ccc(CC)cc2)c(=O)n3C)C1 | inactive |
| Oc1cc(O)c2c(c1)OC(c1ccc(O)c(O)c1)C(O)C2 (centres undefined) | 79.4 µM (active) |
| COc1ccc(OC)c(NC(=O)/C=C/c2ccc(C)o2)c1 | inactive |
| CCOC(=O)C1CCCN(C(=O)Cn2ncc3c(C)n(Cc4ccc(F)cc4)c(C)c3c2=O)C1 (centres undefined) | inactive |
| COc1ccccc1OC(C)C(=O)Nc1ccc(S(=O)(=O)Nc2nccs2)cc1 (centres undefined) | inactive |
| COc1cc(/C=C/C(=O)OCC(=O)NC(=O)NCc2ccccc2)ccc1OCC#N | inactive |
| C/C=C(\C)C(=O)N1CC2(CC(c3cccc(NC(=O)CCCCC)c3)=NO2)C[C@@H]1C(N)=O (some centres undefined) | inactive |
| COC(=O)c1cc(NC(=O)c2sc3ccccc3c2Cl)cc(C(=O)OC)c1 | inactive |
| CCc1nnc(NC(=O)CCC(=O)NCc2ccccc2OC)s1 | inactive |
| CCCc1cc(-c2n[nH]c(=S)n2CC)c2ccccc2n1 | inactive |
| CCc1nn(CC(=O)N2CCN(CC)CC2)c(=O)c2cccn12 | inactive |
| O=C(c1ccc2c(c1)N(Cc1ccccc1)C(=O)c1ccccc1S2(=O)=O)N1CCCC1 | inactive |
| COc1ccc(Cn2c(C(=O)O)c(CNCCc3cccs3)c3ccc(OC)cc32)cc1 | inactive |
| CN(C)c1ccc(/C=C/c2c3ccccc3nc3ccccc23)cc1 | inactive |
| Cc1noc(C)c1S(=O)(=O)Nc1ccc(C(=O)O)cc1 | inactive |
| Clc1ccccc1CSc1nnc(-c2ccco2)c(-c2ccco2)n1 | 14.1 µM (active) |
